Assay results published in the supplement of paper PMC11001985.

Each target was assayed with C#CCNC(=O)CCSSCCC(=O)NCCc1ccc(C=O)c(C=O)c1 (assay: lysine labeling ratio R10:1 (500 µM / 50 µM probe), SILAC-ABPP in living cells; higher = lower intrinsic lysine reactivity toward the probe, active = 2 or less). Details: HeLa; probe concentrations 500 vs 50 µM.
How it was run: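 The two probe levels, 50 µM and 500 µM, of an alkyne-tagged, disulfide-linked lysine probe were applied to living light and heavy SILAC HeLa cells in PBS at room temperature, and the labels were run in both forward and reverse orientation. Mixed lysates underwent biotin-azide click chemistry, trypsin digestion, neutravidin capture, DTT release and alkylation before LC-MS/MS on a TIMS-TOF Pro. R is the filtered median high-probe/low-probe MS1 peptide ratio for each lysine, summarised as the median over forward and reverse replicates. Nothing above 20 is reported; such values are set to 20.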

Chain of UniProt P67809 (P67809 whole entry): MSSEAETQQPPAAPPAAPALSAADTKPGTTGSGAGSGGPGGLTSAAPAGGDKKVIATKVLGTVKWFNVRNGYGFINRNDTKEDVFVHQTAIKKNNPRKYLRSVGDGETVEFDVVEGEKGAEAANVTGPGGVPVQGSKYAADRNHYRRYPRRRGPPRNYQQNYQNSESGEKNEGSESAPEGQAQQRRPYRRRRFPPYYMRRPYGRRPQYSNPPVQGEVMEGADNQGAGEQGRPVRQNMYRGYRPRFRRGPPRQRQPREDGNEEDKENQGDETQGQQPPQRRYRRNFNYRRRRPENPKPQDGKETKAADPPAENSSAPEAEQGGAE
Chain of UniProt O15230 (O15230 whole entry): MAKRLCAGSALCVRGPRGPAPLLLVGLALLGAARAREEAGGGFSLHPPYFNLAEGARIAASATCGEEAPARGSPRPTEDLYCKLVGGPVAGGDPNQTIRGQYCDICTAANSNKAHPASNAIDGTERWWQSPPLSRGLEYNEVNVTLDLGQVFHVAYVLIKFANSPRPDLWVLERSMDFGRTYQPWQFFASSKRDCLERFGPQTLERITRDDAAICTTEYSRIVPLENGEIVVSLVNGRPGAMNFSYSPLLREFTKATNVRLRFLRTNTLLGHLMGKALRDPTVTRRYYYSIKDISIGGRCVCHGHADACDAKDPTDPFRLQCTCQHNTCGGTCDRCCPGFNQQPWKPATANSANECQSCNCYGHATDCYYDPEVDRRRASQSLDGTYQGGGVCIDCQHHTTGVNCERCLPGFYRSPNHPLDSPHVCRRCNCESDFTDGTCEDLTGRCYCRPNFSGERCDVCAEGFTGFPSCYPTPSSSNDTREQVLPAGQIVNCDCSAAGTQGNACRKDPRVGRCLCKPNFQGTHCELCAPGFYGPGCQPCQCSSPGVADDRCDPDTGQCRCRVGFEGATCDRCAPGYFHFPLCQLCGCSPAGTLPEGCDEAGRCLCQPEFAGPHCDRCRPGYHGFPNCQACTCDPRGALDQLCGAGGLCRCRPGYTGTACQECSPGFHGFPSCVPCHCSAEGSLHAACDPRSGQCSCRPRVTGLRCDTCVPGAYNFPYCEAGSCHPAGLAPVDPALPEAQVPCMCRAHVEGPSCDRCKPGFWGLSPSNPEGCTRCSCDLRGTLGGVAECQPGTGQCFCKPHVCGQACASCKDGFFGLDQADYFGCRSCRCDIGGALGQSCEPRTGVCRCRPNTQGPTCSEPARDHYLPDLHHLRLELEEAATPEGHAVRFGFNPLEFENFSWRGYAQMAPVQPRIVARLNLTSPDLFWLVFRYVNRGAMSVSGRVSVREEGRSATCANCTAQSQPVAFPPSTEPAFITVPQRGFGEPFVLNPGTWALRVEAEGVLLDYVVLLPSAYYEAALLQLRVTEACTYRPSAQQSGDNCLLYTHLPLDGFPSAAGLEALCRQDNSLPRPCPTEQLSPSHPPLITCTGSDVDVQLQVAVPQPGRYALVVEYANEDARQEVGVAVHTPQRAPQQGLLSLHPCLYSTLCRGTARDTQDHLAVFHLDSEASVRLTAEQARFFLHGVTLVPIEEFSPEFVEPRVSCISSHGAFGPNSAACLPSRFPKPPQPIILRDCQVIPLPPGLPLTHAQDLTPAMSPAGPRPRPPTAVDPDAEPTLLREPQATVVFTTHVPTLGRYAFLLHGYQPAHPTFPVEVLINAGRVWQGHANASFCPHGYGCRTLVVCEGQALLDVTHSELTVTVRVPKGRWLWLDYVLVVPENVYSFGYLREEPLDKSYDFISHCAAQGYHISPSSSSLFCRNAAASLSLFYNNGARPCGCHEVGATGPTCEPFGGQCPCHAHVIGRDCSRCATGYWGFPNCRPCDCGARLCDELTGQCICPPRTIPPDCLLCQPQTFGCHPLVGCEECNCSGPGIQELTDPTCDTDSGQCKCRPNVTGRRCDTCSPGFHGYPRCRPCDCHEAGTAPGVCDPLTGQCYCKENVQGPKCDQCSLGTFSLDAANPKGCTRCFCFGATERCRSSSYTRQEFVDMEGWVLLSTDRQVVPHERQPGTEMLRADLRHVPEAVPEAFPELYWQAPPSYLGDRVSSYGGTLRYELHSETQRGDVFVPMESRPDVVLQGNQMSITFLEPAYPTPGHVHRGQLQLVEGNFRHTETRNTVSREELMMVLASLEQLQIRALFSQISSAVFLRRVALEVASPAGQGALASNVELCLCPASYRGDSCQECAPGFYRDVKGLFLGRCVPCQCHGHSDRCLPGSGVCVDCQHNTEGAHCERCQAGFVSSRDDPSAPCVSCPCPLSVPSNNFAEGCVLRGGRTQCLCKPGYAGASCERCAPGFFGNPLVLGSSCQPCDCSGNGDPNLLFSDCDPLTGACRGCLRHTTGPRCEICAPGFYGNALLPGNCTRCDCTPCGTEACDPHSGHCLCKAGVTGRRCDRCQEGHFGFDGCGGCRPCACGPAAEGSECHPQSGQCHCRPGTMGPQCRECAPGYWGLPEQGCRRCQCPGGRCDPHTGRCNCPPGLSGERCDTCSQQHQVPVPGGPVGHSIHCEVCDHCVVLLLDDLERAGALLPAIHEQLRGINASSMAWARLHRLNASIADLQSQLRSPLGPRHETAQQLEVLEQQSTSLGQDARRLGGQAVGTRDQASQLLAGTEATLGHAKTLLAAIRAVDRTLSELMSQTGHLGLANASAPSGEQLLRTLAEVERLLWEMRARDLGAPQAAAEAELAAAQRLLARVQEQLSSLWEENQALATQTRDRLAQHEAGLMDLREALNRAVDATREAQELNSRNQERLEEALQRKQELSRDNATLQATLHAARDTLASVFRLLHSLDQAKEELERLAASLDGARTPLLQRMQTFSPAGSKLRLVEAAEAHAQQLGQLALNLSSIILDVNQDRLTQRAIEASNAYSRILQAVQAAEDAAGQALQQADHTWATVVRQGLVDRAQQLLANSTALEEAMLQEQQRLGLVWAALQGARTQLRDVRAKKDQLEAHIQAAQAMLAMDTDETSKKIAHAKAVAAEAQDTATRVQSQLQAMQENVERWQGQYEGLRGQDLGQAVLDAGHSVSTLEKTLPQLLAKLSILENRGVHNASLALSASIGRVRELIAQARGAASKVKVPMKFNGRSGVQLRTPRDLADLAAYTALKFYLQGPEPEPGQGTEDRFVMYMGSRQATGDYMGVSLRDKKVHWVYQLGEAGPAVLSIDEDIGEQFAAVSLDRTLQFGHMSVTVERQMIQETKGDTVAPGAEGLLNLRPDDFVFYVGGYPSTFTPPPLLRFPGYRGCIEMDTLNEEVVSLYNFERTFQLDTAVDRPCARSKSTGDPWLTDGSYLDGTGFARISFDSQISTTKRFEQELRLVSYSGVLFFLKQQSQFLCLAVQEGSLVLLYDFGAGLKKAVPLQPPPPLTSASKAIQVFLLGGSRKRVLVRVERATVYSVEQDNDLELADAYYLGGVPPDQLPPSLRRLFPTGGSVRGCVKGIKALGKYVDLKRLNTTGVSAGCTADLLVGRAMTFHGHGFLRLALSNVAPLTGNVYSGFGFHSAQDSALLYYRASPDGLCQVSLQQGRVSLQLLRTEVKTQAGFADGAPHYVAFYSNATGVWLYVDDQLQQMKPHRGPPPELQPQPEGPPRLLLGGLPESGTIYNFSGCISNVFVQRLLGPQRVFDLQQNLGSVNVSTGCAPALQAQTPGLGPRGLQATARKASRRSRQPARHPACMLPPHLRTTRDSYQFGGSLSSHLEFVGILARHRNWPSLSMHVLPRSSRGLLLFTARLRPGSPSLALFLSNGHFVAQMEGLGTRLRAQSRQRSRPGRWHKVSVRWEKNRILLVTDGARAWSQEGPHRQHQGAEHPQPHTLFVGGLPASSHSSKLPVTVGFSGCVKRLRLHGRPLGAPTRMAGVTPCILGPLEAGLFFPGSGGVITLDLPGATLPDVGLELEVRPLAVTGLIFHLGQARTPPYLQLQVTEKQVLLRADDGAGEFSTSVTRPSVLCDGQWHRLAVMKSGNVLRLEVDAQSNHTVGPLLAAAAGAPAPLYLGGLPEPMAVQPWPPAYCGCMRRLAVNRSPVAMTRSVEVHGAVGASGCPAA
Chain of UniProt Q9Y2W1 (Q9Y2W1 whole entry): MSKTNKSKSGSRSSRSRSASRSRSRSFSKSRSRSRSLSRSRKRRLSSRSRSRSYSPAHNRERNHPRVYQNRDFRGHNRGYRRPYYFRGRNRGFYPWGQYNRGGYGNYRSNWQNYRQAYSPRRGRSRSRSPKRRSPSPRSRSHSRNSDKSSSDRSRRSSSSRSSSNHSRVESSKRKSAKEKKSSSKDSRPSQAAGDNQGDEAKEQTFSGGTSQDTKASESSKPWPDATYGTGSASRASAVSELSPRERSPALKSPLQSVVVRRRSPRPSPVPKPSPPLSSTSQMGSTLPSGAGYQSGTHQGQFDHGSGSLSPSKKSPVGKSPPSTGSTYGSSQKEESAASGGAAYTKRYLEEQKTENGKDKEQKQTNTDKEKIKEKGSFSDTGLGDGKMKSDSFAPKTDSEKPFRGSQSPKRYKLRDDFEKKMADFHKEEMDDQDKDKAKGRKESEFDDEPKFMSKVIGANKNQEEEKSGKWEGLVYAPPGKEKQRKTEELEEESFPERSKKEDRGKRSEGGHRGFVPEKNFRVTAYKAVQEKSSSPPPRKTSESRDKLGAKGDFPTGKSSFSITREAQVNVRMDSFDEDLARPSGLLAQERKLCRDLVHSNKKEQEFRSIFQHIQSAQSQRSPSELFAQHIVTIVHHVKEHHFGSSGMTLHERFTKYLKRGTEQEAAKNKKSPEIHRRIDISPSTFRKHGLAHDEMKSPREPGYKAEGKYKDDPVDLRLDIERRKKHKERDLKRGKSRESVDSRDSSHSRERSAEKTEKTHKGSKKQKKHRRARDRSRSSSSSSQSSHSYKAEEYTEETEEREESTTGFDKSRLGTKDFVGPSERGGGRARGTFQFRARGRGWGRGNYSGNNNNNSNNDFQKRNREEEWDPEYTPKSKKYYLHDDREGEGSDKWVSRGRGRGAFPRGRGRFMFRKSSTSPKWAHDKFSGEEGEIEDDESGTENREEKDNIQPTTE
Chain of UniProt Q9Y5J9 (Q9Y5J9 whole entry): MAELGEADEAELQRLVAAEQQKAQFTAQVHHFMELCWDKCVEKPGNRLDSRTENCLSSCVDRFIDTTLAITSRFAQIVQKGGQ

Row | Target | lysine labeling ratio R10:1
1 | ITGA3 (lysine site: K161) (UniProt P26006) | 5.16 (inactive)
2 | UniProt P02768 (lysine site: K499) | 7.98 (inactive)
3 | NUMA1 (lysine site: K925) (UniProt Q14980) | 2.01 (inactive)
4 | TFRC (lysine site: K344) (UniProt P02786) | 9.15 (inactive)
5 | YBX1 (lysine site: K137) (UniProt P67809) | 7.5 (inactive)
6 | UniProt P26012 (lysine site: K515) | 1.07 (active)
7 | HBA1 (lysine site: K17) (UniProt P69905) | 3.74 (inactive)
8 | ACSL3 (lysine site: K422) (UniProt O95573) | 1.49 (active)
9 | NRP1 (lysine site: K536) (UniProt O14786) | 5.72 (inactive)
10 | PSMA2 (lysine site: K53) (UniProt P25787) | 2.94 (inactive)
11 | MYH9 (lysine site: K1492) (UniProt P35579) | 2.92 (inactive)
12 | FAT4 (lysine site: K2215) (UniProt Q6V0I7) | 3.48 (inactive)
13 | HNRNPM (lysine site: K716) (UniProt P52272) | 1.35 (active)
14 | CPNE1 (lysine site: K73) (UniProt Q99829) | 2.97 (inactive)
15 | RPL22 (lysine site: K52) (UniProt P35268) | 7.72 (inactive)
16 | TIMM8B (lysine site: K80) (UniProt Q9Y5J9) | 1.18 (active)
17 | SLC25A11 (lysine site: K57) (UniProt Q02978) | 1.95 (active)
18 | SCARB2 (lysine site: K129) (UniProt Q14108) | 5.93 (inactive)
19 | SPTBN1 (lysine site: K932) (UniProt Q01082) | 3.29 (inactive)
20 | UniProt Q96JJ7 (lysine site: K164) | 1.61 (active)

Row | Target | lysine labeling ratio R10:1
21 | UniProt Q15697 (lysine site: K143) | 2.8 (inactive)
22 | LAMA5 (lysine site: K2481) (UniProt O15230) | 1.15 (active)
23 | CD109 (lysine site: K491) (UniProt Q6YHK3) | 2.99 (inactive)
24 | UniProt Q99623 (lysine site: K147) | 3.43 (inactive)
25 | FBL (lysine site: K131) (UniProt P22087) | 2.15 (inactive)
26 | UniProt P61978 (lysine site: K422) | 4.02 (inactive)
27 | AHNAK (lysine site: K563) (UniProt Q09666) | 2.5 (inactive)
28 | MAP4 (lysine site: K946) (UniProt P27816) | 1.95 (active)
29 | AGRN (lysine site: K77) (UniProt O00468) | 1.69 (active)
30 | THRAP3 (lysine site: K519) (UniProt Q9Y2W1) | 3.8 (inactive)
31 | ENG (lysine site: K291) (UniProt P17813) | 5.59 (inactive)
32 | ICAM1 (lysine site: K359) (UniProt P05362) | 3.71 (inactive)
33 | FLNA (lysine site: K2387) (UniProt P21333) | 11.9 (inactive)
34 | UniProt Q15149 (lysine site: K1975) | 5.68 (inactive)
35 | FRAS1 (lysine site: K1164) (UniProt Q86XX4) | 1.34 (active)
36 | IGF1R (lysine site: K665) (UniProt P08069) | 1.28 (active)
37 | MSN (lysine site: K400) (UniProt P26038) | 3.75 (inactive)
38 | TKT (lysine site: K543) (UniProt P29401) | 9.07 (inactive)
39 | PVR (lysine site: K153) (UniProt P15151) | 4.25 (inactive)
40 | S100A4 (lysine site: K57) (UniProt P26447) | 3.85 (inactive)
